Shown are actives, neighbours in structure and some others; about 2.3% of the full set was active somewhere.
MsrA inhibitor – bovine MsrA enzyme inhibitors, primary screen, biochemical, absorbance, HTS; inhibition, % at 15.5 µM; AID 651718, 2012; Methionine sulfoxide reductase A (Bos taurus); purified bovine MsrA, absorbance read-out; actives 0.75% (n = 360,000)
MsrA act – bovine MsrA enzyme activators, primary screen, biochemical, absorbance, HTS. purified bovine MsrA, absorbance read-out. activation, % at 10.6 µM. actives 0.3% (n = 360,000); in the data active means activation above about 7.5%
EBNA-1 inh – EBNA-1 DNA-binding inhibitors, primary screen, biochemical, fluorescence polarization. AID 1950, 2009. actives 0.34% (n = 300,000). inhibition, % at 14.8 µM; in the data active means inhibition above about 28%
PP5 inh – PP5 phosphatase inhibitors, primary screen, biochemical, fluorescence; Serine/threonine-protein phosphatase 5 (Homo sapiens), P53041; inhibition, % at 6.7 µM; purified PP5c, OMFP substrate fluorescence; actives 0.18% (n = 320,000);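 active means inhibition above the campaign's mean inhibition across all tested compounds plus 3 SD, cut at about 9.5% in these data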
PP1 counter – PP1-alpha phosphatase inhibitors, primary screen, counter-screen for PP5 inhibitor project, biochemical, fluorescence, OMFP substrate, single point; inhibition, % at 6.7 µM; actives 0.9% (n = 320,000); AID 2235, 2010; purified PP1alpha; Serine/threonine-protein phosphatase PP1-alpha catalytic subunit (Homo sapiens), P62136;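 active means inhibition above the mean inhibition of all tested compounds plus 3 SD, computed separately for each screening campaign, cut at about 15% in these data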
Target sequence (P62136 whole entry, looked up): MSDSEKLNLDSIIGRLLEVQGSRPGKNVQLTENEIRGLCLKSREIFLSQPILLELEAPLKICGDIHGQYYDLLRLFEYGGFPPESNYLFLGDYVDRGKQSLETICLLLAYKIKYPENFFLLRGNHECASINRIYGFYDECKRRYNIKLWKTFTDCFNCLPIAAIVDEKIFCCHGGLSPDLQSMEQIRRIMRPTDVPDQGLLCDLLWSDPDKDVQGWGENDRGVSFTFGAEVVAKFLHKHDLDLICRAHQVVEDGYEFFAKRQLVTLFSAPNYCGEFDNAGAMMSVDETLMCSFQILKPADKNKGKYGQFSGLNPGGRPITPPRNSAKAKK
ZTA counter – counter-screen for EBNA-1 inhibitors: inhibitors of Epstein-Barr virus ZTA; AID 2234; inhibition, % at 11 µM; actives 0.15% (n = 320,000); ZTA-DNA binding, fluorescence polarization; in the data active means inhibition above about 33%
Target sequence (P03206 whole entry, looked up): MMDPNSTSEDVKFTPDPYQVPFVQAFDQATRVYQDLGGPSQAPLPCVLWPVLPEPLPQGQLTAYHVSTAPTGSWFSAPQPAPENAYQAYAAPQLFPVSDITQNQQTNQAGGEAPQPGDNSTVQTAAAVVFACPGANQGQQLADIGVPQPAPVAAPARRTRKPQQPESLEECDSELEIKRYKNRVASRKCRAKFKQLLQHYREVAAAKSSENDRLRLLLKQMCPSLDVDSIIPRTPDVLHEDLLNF
MsrA conf – bovine MsrA inhibitors, retest, confirmation, biochemical, absorbance, HTS | actives 41% (n = 2,300) | purified bovine MsrA, absorbance read-out | inhibition, % at 15.5 µM | shares compounds with MsrA inhibitor;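 further: coupled to thioredoxin reductase with NADPH and selenocystamine and DMSO as substrate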
A number is an active result; . = inactive; / = no result shown; ! = a repeat was not active. Unless noted, no stated cut-off is given here; in the data, active means inhibition above about 4.5%; inactive means the rest.

SMILES	MsrA inhibitor	MsrA act	EBNA-1 inh	PP5 inh	PP1 counter	ZTA counter	MsrA conf
CCc1nc2c(OCc3cccc(OC)c3)cccn2c1N(C)C(=O)c1ccccc1F	.	.	/	/	/	/	/
Fc1ccccc1/C=N/n1c(C2CCCCC2)n[nH]c1=S	.	.	.	.	.	.	/
O=Cc1cn(-c2ccccc2)nc1-c1ccncc1	6.0	.	.	.	.	.	.
COC(=O)[C@]12C[C@H](CC(=O)NCc3cccc4ccccc34)C(=O)N(Cc3ccccc3)C1=C[C@H](C(C)C)O[C@@H]2C1CC1	.	/	/	/	/	/	/
CCOC(=O)c1sc(N)c(C(=O)Nc2ccccc2)c1C	4.8	.	.	.	.	.	.
CCOC(=O)CC1Sc2ccccc2NC1=S (configuration not stated)	.	.	.	.	.	.	/
Cc1ccc(-n2nnnc2CCl)cc1	.	.	/	/	/	/	/
Cc1ccc(S(=O)(=O)N2CCN(c3nccnc3C#N)CC2)cc1	.	.	.	.	.	.	/
COC(=O)CC#C[C@H](C)[C@@H](NS(=O)(=O)c1ccc([N+](=O)[O-])cc1)C(C)(C)C	.	/	/	/	/	/	/
CNc1cncc(-c2cccc(NS(C)(=O)=O)c2)n1	5.8	.	/	/	/	/	.
CCOC(=O)CSC1=C(C#N)C(C)C2=C(CCCC2=O)N1 (configuration not stated)	.	.	.	.	.	.	/
O=Cc1cn(-c2ccccc2)nc1-c1cccnc1	10.9	.	.	.	.	.	.
CC(=O)Nc1ccc(NC(=O)C(OC(=O)c2ccccc2)C(OC(=O)c2ccccc2)C(=O)O)cc1 (configuration not stated)	.	.	.	.	.	.	/
COc1nc(NCCN2CCOCC2)nc(Nc2ccc([N+](=O)[O-])cc2)n1	4.8	.	.	.	.	.	.
Cc1nc(NC(=O)c2ccc(Br)o2)ccc1Br	.	.	/	/	/	/	/
COc1ccc(/C=C2/SC(=O)N(CCNC(=O)C3CCCN3C(=O)c3cccs3)C2=O)cc1 (configuration not stated)	5.6	.	.	.	.	.	.
Cc1ccc(OCCn2c(NC(=O)c3ccco3)nc3ccccc32)cc1	.	.	.	.	.	.	/
C(=N\N1CCOCC1)/c1cn(-c2ccccc2)nc1-c1ccccc1	7.0	.	.	.	.	.	.
COC(=O)[C@]12C[C@H](CC(=O)NCc3ccc(OC)c(OC)c3)C(=O)N(Cc3ccccc3)C1=C[C@H](C(C)(C)C)O[C@@H]2C	.	/	/	/	/	/	/
Cc1cccc(NC(=O)CSc2nnc(-c3ccc(S(=O)(=O)N4CCCC4)cc3)o2)c1	/	.	.	.	.	.	/
N#C/C(=C\c1ccc(O)c([N+](=O)[O-])c1)C(=O)NCc1ccccc1	5.5	.	.	.	.	.	.
Cc1ccc(/C=N/Nc2nncc(-c3ccccc3)n2)o1	5.8	.	.	.	.	.	5.4
CCCSc1nc(N2CCOCC2)c2c(c1C#N)CCCC2	13	.	.	.	.	.	11
C#CCOCCOCCOCCNc1nc(N2CCN(C(=O)[C@H](CCC(=O)O)n3cc(C(N)CC(C)C)nn3)CC2)nc(N2CCN(C(=O)[C@H](CCC(=O)O)n3cc(C(N)[C@H](C)CC)nn3)CC2)n1 (some centres not stated)	/	.	.	.	.	.	/
CN1c2ccccc2C(O)=C(C(=S)Nc2ccc(F)c(Cl)c2)S1(=O)=O	4.9	.	.	.	.	.	.
SMILES	MsrA inhibitor	MsrA act	EBNA-1 inh	PP5 inh	PP1 counter	ZTA counter	MsrA conf
O=C1OC(c2ccc(Cl)cc2)=N/C1=C\C=C\c1ccco1	4.7	.	.	.	.	.	.
COc1ccc2cc3[n+](cc2c1OC)CCc1cc2c(cc1-3)OCO2	6.6!	.	.	.	.	.	5.4
CCOC(=O)C1CCN(CC(=O)c2ccc(O)c(C)c2O)CC1	4.7	.	.	.	.	.	.
CC(C)C(O)(c1ccccc1)C(CN1CCOCC1)c1ccccc1 (configuration not stated)	.	.	/	/	/	/	/
COc1cc(CNCc2cccs2)ccc1OCc1cccs1	.	.	.	.	.	.	/
CSc1nc2[nH]c3c(c2c2nnnn12)CCCC3	12	.	.	.	.	.	10
O=[N+]([O-])c1cc([N+](=O)[O-])c2n[nH]c(-c3ccccc3)c2c1	5.2	.	.	.	.	.	.
C(=C\c1ccco1)/C=N/n1cnnc1	4.7	.	.	.	.	.	5.7
N/C(=N\N=C\c1cccc(O)c1)c1nonc1N	6.0	.	.	.	.	.	.
COc1ccc(/C=N/Nc2nccnc2Cl)cc1	4.7	.	.	.	.	.	.
CCC(CC)NC(=O)CSc1ccc(S(=O)(=O)N2CCCCC2)cn1	.	.	/	/	/	/	/
Cc1cccc(C)c1-n1cccc1/C=C1/C(=N)N2C(=NC1=O)SN=C2S(C)(=O)=O	7.4	.	.	.	.	.	5.8
COc1cc(NS(=O)(=O)c2ccc(-n3cccn3)cc2)cc(OC)c1	/	.	/	/	/	/	/
CN1CCc2c(sc3c2C(=O)NC(c2cn(Cc4ccccc4)c4ccccc24)N3)C1 (configuration not stated)	5.5	.	.	.	.	.	.
CC(Oc1ccc2cc(-c3ccccc3)c(=O)oc2c1)C(=O)NCC1CCC(C(=O)O)CC1 (configuration not stated)	6.3	.	.	.	.	.	.
O=c1c2cc(Cl)ccc2oc2nc3n(c(=O)c12)CCCS3	8.9	.	.	.	.	.	.
CC(=O)NC(C)(c1ccccc1)c1nc(-c2cncnc2)cs1 (configuration not stated)	.	.	/	/	/	/	/
O=C(CNC(=O)c1ccccn1)N/N=C/c1ccc2c(c1)OCO2	.	.	.	.	.	.	/
COc1ccccc1/C=N/NC(=O)c1sc(C)nc1C	5.1	.	.	.	.	.	.
COc1ccc(C(=O)/C=C/Nc2cc(C)on2)c(OC)c1	7.4	.	.	.	.	.	5.5
CCOC(=O)N1CCC(NS(=O)(=O)c2cc(C(=O)OC)n(C)c2)CC1	.	.	.	.	.	.	/
Cn1ccsc1=NC(=O)c1cccc(C#N)c1	5.5	.	.	.	.	.	.
Cc1ccc(NC(=O)c2cc(-c3ccccc3)nn2-c2ccccc2)cc1	.	.	.	.	.	.	/
S=c1[nH]nc(C2CCCCC2)n1/N=C/c1ccccc1Br	13	.	.	.	.	.	12
CC1(OC(=O)C2CCCC2)C(=O)C=C2C=C(c3ccsc3)N(CC3CC3)C=C2C1=O (configuration not stated)	.	.	.	.	.	.	/
Oc1cccc(C=NCc2ccccc2)c1	.	.	.	.	.	.	/
Fc1ccc(NCc2nnc3n2CCCCC3)cc1	.	.	.	.	.	.	/
CC(C)C[C@H]1COc2cccc(N3CCC[C@H]3CO)c2S(=O)(=O)N1	.	.	/	/	/	/	/
